{"source": "PubChem BioAssay (NCATS)", "key": {"[1]": {"test": "Drug repurposing screens with cells derived from glioblastoma tumor samples (AID 1345199); further: nearly all actives have a fitted effect of over 40% in size", "conditions": "GBM patient neurospheres viability, ATP luminescence, 48 h", "in_short": "(§1)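 Primary testing used CD133+ neurospheres from four GBM patients, seven concentrations, 48 h exposure and ATP-based viability; confirmation added three slower-growing patient lines.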"}, "astro": {"tested_on": "astro", "test": "Drug repurposing screens with cells derived from glioblastoma tumor samples (AID 1345199)", "conditions": "viability, ATP luminescence, 48 h; series mostly up to 45.9 µM", "in_short": "as §1"}, "[2]": {"conditions": "at 45.9 µM (top of the series), tumour line B"}, "[3]": {"conditions": "at 45.9 µM (top of the series), tumour line D"}, "[4]": {"conditions": "at 46.1 µM (top of the series), tumour line C"}, "[5]": {"conditions": "at 46 µM (top of the series), tumour line A"}}, "note": "Results filed as inconclusive are left out. A number with no mark means an inactive call. Activity calls are given as the source filed them. The call rests on the fitted dose curve; in most records, active means well fitted inhibition curve with a large enough effect; inconclusive means small, poorly fitted or top-dose-only effect; inactive means flat fitted curve, though single readings scatter. On the % scale 0 is the no-effect control and ±100 the full control effect; potency means the concentration at half of the fitted maximal effect."}
{"smiles": "CC#CCC(C)[C@H](O)/C=C/[C@@H]1[C@H]2C/C(=C/CCCC(=O)O)C[C@H]2C[C@H]1O", "note": "(some centres not stated)", "values": [{"measurement": "activity, negative = cell killing", "setting": "[1]; [2]", "value": -8.92, "unit": "%"}, {"measurement": "activity, negative = cell killing", "setting": "[1]; [3]", "value": -4.73, "unit": "%"}, {"measurement": "activity, negative = cell killing", "setting": "[1]; [4]", "value": -5.69, "unit": "%"}, {"measurement": "Potency", "setting": "[1]; tumour line A", "value": "17.8 µM (active)"}, {"measurement": "Potency", "setting": "astro", "value": "inactive"}]}
{"smiles": "O=c1[nH]cnc2[nH]cc(CN3CCCCC3)c12", "values": [{"measurement": "activity, negative = cell killing", "setting": "[1]; [2]", "value": -5.2, "unit": "%"}, {"measurement": "activity, negative = cell killing", "setting": "[1]; [3]", "value": -0.491, "unit": "%"}, {"measurement": "activity, negative = cell killing", "setting": "[1]; [5]", "value": 2.77, "unit": "%"}, {"measurement": "activity, negative = cell killing", "setting": "[1]; [4]", "value": -8.31, "unit": "%"}, {"measurement": "Potency", "setting": "astro", "value": "inactive"}]}
{"smiles": "O=C(OCCO)c1ccccc1O", "values": [{"measurement": "activity, negative = cell killing", "setting": "[1]; [2]", "value": -4.1, "unit": "%"}, {"measurement": "activity, negative = cell killing", "setting": "[1]; [3]", "value": 8.11, "unit": "%"}, {"measurement": "activity, negative = cell killing", "setting": "[1]; [5]", "value": -21.4, "unit": "%"}, {"measurement": "activity, negative = cell killing", "setting": "[1]; [4]", "value": -4.97, "unit": "%"}, {"measurement": "Potency", "setting": "astro", "value": "inactive"}]}
{"smiles": "CC(=O)OCC(=O)[C@@]1(O)[C@H](C)C[C@H]2[C@@H]3C[C@H](F)C4=CC(=O)C=C[C@]4(C)[C@H]3[C@@H](O)C[C@@]21C", "values": [{"measurement": "activity, negative = cell killing", "setting": "[1]; [2]", "value": 1.71, "unit": "%"}, {"measurement": "activity, negative = cell killing", "setting": "[1]; [3]", "value": 2.28, "unit": "%"}, {"measurement": "activity, negative = cell killing", "setting": "[1]; [5]", "value": -12.7, "unit": "%"}, {"measurement": "activity, negative = cell killing", "setting": "[1]; [4]", "value": 13.2, "unit": "%"}, {"measurement": "Potency", "setting": "astro", "value": "inactive"}]}
{"smiles": "COC1=C(C(=O)O)N2C(=O)[C@@H](NC(=O)[C@H](N)C3=CCC=CC3)[C@H]2SC1", "values": [{"measurement": "activity, negative = cell killing", "setting": "[1]; [2]", "value": -9.93, "unit": "%"}, {"measurement": "activity, negative = cell killing", "setting": "[1]; [3]", "value": -11, "unit": "%"}, {"measurement": "activity, negative = cell killing", "setting": "[1]; [4]", "value": 6.55, "unit": "%"}, {"measurement": "Potency", "setting": "astro", "value": "inactive"}]}
{"smiles": "COc1ccc(CCNCC(O)COc2cccc(C)c2)cc1OC", "note": "(configuration not stated)", "values": [{"measurement": "activity, negative = cell killing", "setting": "[1]; [2]", "value": -28.4, "unit": "%"}, {"measurement": "activity, negative = cell killing", "setting": "[1]; [4]", "value": -25.3, "unit": "%"}, {"measurement": "Potency", "setting": "[1]; tumour line A", "value": "11.2 µM (active)"}, {"measurement": "Potency", "setting": "astro", "value": "inactive"}]}
{"smiles": "O=C[C@H](O)[C@@H](O)[C@H](O)[C@H](O)CO", "values": [{"measurement": "activity, negative = cell killing", "setting": "[1]; [2]", "value": -4.49, "unit": "%"}, {"measurement": "activity, negative = cell killing", "setting": "[1]; [3]", "value": -7.76, "unit": "%"}, {"measurement": "activity, negative = cell killing", "setting": "[1]; [4]", "value": 7.35, "unit": "%"}, {"measurement": "Potency", "setting": "astro", "value": "inactive"}]}
{"smiles": "CN=C(NC)NCc1ccccc1", "values": [{"measurement": "activity, negative = cell killing", "setting": "[1]; [2]", "value": -3.78, "unit": "%"}, {"measurement": "activity, negative = cell killing", "setting": "[1]; [3]", "value": 7.26, "unit": "%"}, {"measurement": "activity, negative = cell killing", "setting": "[1]; [4]", "value": -3.39, "unit": "%"}, {"measurement": "Potency", "setting": "astro", "value": "inactive"}]}
{"smiles": "CC(=O)OC[C@H]1O[C@@H](O[C@H]2[C@H](O)[C@@H](OC(=O)c3ccccc3C(=O)O)[C@H](O)O[C@@H]2COC(C)=O)[C@H](O)[C@@H](OC(=O)c2ccccc2C(=O)O)[C@@H]1O", "values": [{"measurement": "activity, negative = cell killing", "setting": "[1]; [2]", "value": -10.5, "unit": "%"}, {"measurement": "activity, negative = cell killing", "setting": "[1]; [3]", "value": -4.26, "unit": "%"}, {"measurement": "activity, negative = cell killing", "setting": "[1]; [4]", "value": 6.79, "unit": "%"}, {"measurement": "Potency", "setting": "astro", "value": "inactive"}]}
{"smiles": "C/C=C(/CC[C@@H](C)[C@H]1CC[C@H]2C3=CC[C@H]4[C@H](C)[C@@H](O)CC[C@]4(C)[C@H]3CC[C@]12C)C(C)C", "values": [{"measurement": "activity, negative = cell killing", "setting": "[1]; [2]", "value": -6.71, "unit": "%"}, {"measurement": "activity, negative = cell killing", "setting": "[1]; [3]", "value": -7.38, "unit": "%"}, {"measurement": "activity, negative = cell killing", "setting": "[1]; [4]", "value": 9.21, "unit": "%"}, {"measurement": "Potency", "setting": "astro", "value": "inactive"}]}
{"smiles": "CCCCCCCCCCCCCCCC(=O)OC[C@@H](COP(=O)([O-])OCC[N+](C)(C)C)OC(=O)CCCCCCCCCCCCCCC", "values": [{"measurement": "activity, negative = cell killing", "setting": "[1]; [2]", "value": -16.6, "unit": "%"}, {"measurement": "activity, negative = cell killing", "setting": "[1]; [3]", "value": 2.92, "unit": "%"}, {"measurement": "activity, negative = cell killing", "setting": "[1]; [4]", "value": 0.955, "unit": "%"}, {"measurement": "Potency", "setting": "astro", "value": "inactive"}]}
{"smiles": "O=C(CCCN1CCC(n2c(=S)[nH]c3ccccc32)CC1)c1ccc(F)cc1", "values": [{"measurement": "activity, negative = cell killing", "setting": "[1]; [2]", "value": -28.9, "unit": "%"}, {"measurement": "Potency", "setting": "[1]; tumour line A", "value": "8.91 µM (active)"}, {"measurement": "Potency", "setting": "[1]; tumour line D", "value": "11.2 µM (active)"}, {"measurement": "Potency", "setting": "astro", "value": "inactive"}]}
{"smiles": "O=C(O)[C@@H](O)[C@H](O)[C@H](O)[C@@H](O)C(=O)O", "note": "(tested in a mixture with another compound)", "values": [{"measurement": "activity, negative = cell killing", "setting": "[1]; [2]", "value": -6.98, "unit": "%"}, {"measurement": "activity, negative = cell killing", "setting": "[1]; [3]", "value": -10.8, "unit": "%"}, {"measurement": "activity, negative = cell killing", "setting": "[1]; [4]", "value": -8.08, "unit": "%"}, {"measurement": "Potency", "setting": "astro", "value": "inactive"}]}
{"smiles": "O=C(O)c1ccccc1[O-].O=C(O)c1ccccc1[O-].[Zn+2]", "values": [{"measurement": "activity, negative = cell killing", "setting": "[1]; [2]", "value": -5.99, "unit": "%"}, {"measurement": "activity, negative = cell killing", "setting": "[1]; [3]", "value": -6.7, "unit": "%"}, {"measurement": "activity, negative = cell killing", "setting": "[1]; [4]", "value": -14.8, "unit": "%"}, {"measurement": "Potency", "setting": "astro", "value": "inactive"}]}
{"smiles": "CC(=O)O[C@H]1CC[C@@]2(C)C(=CC[C@H]3[C@@H]4CC[C@H](C(C)=O)[C@@]4(C)CC[C@@H]32)C1", "values": [{"measurement": "activity, negative = cell killing", "setting": "[1]; [2]", "value": -9.15, "unit": "%"}, {"measurement": "activity, negative = cell killing", "setting": "[1]; [3]", "value": -28.1, "unit": "%"}, {"measurement": "activity, negative = cell killing", "setting": "[1]; [4]", "value": -12, "unit": "%"}, {"measurement": "Potency", "setting": "astro", "value": "inactive"}]}
{"smiles": "CN(C(=O)CO)c1c(I)c(C(=O)NCC(O)CO)c(I)c(C(=O)NCC(O)CO)c1I", "note": "(configuration not stated)", "values": [{"measurement": "activity, negative = cell killing", "setting": "[1]; [2]", "value": -7.14, "unit": "%"}, {"measurement": "activity, negative = cell killing", "setting": "[1]; [3]", "value": -10.4, "unit": "%"}, {"measurement": "activity, negative = cell killing", "setting": "[1]; [4]", "value": -4.09, "unit": "%"}, {"measurement": "Potency", "setting": "astro", "value": "inactive"}]}
{"smiles": "O=P(O)(O)OC(Cn1cncn1)(Cn1cncn1)c1ccc(F)cc1F", "values": [{"measurement": "activity, negative = cell killing", "setting": "[1]; [2]", "value": -3.57, "unit": "%"}, {"measurement": "activity, negative = cell killing", "setting": "[1]; [3]", "value": -9.38, "unit": "%"}, {"measurement": "activity, negative = cell killing", "setting": "[1]; [4]", "value": 14, "unit": "%"}, {"measurement": "Potency", "setting": "astro", "value": "inactive"}]}
{"smiles": "CCOC(=O)[C@H](CCc1ccccc1)N[C@H]1CCCN2CCC[C@@H](C(=O)O)N2C1=O", "values": [{"measurement": "activity, negative = cell killing", "setting": "[1]; [2]", "value": -17.5, "unit": "%"}, {"measurement": "activity, negative = cell killing", "setting": "[1]; [3]", "value": -14.2, "unit": "%"}, {"measurement": "activity, negative = cell killing", "setting": "[1]; [4]", "value": 4.99, "unit": "%"}, {"measurement": "Potency", "setting": "astro", "value": "inactive"}]}
{"smiles": "NNc1nnc(Cc2ccncc2)c2ccccc12", "values": [{"measurement": "activity, negative = cell killing", "setting": "[1]; [2]", "value": -17.7, "unit": "%"}, {"measurement": "activity, negative = cell killing", "setting": "[1]; [3]", "value": -26.1, "unit": "%"}, {"measurement": "activity, negative = cell killing", "setting": "[1]; [4]", "value": -26.3, "unit": "%"}, {"measurement": "Potency", "setting": "astro", "value": "inactive"}]}
{"smiles": "COc1cc(C[C@@H]2NCCc3cc(O)c(O)cc32)cc(OC)c1OC", "values": [{"measurement": "activity, negative = cell killing", "setting": "[1]; [2]", "value": 13.6, "unit": "%"}, {"measurement": "activity, negative = cell killing", "setting": "[1]; [3]", "value": -12.2, "unit": "%"}, {"measurement": "activity, negative = cell killing", "setting": "[1]; [4]", "value": -8.42, "unit": "%"}, {"measurement": "Potency", "setting": "astro", "value": "inactive"}]}
{"smiles": "O=S(O)CO", "values": [{"measurement": "activity, negative = cell killing", "setting": "[1]; [2]", "value": 4.97, "unit": "%"}, {"measurement": "activity, negative = cell killing", "setting": "[1]; [3]", "value": -2.6, "unit": "%"}, {"measurement": "activity, negative = cell killing", "setting": "[1]; [4]", "value": -1.44, "unit": "%"}, {"measurement": "Potency", "setting": "astro", "value": "inactive"}]}
{"smiles": "C[C@]12CC[C@@H]3c4ccc(OS(=O)(=O)O)cc4CC[C@H]3[C@@H]1CCC2=O", "values": [{"measurement": "activity, negative = cell killing", "setting": "[1]; [2]", "value": -10.8, "unit": "%"}, {"measurement": "activity, negative = cell killing", "setting": "[1]; [3]", "value": 4.49, "unit": "%"}, {"measurement": "activity, negative = cell killing", "setting": "[1]; [4]", "value": -5.66, "unit": "%"}, {"measurement": "Potency", "setting": "astro", "value": "inactive"}]}
